# B2AR ag = agonists of human beta-2 adrenergic receptor inducing internalization | AID 504454 | 340,000 tested, 0.43% active | response, % (test concentration not listed) | Am2.2-beta2AR cells, FAP receptor internalization, flow cytometry;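 active means response above a set limit, near 3 SD of response in nonfluorescent compounds, cut at about 42% in these data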
# Target sequence (P07550 whole entry, looked up): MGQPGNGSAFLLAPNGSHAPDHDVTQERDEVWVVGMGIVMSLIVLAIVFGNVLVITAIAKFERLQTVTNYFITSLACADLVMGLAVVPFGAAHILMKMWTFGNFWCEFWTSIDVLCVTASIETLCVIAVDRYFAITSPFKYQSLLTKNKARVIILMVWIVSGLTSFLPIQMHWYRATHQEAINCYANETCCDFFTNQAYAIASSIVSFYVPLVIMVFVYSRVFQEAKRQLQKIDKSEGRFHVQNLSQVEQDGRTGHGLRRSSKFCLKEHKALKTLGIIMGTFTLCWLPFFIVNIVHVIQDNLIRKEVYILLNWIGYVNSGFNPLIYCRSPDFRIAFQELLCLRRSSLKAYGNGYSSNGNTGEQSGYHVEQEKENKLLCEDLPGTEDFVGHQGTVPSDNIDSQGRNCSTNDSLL
# HTR2A ag = activates the mouse 5-HT2A serotonin receptor; AID 624169; activation, % at 7.6 µM; 360,000 tested, 0.66% active; CHO-K1 mHTR2A beta-arrestin complementation, luminescence; percent of 30 µM serotonin response;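 active means activation above a run cutoff, the mean activation of all tested compounds plus 3 SD, cut at about 14% in these data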;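 further: 0% = plate median of compound wells and 100% = 30 µM serotonin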
# ABHD5-PLIN5 inh = ABHD5-PLIN5 protein interaction inhibition. Q00G26+Q8WTS1. 360,000 tested, 0.78% active. Split G. princeps luciferase complementation, luminescence, 4 h. inhibition, % at 4 µM;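 active means inhibition above the mean inhibition across every tested compound plus 3 SD, cut at about 22% in these data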;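 further: 0% = DMSO only wells and the 100% control is not disclosed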
# NTR1 ag = agonists of human neurotensin receptor NTR1; 330,000 tested, 0.17% active; P30989; activation, % at 20 µM; AID 493036; NTR1-U2OS beta-arrestin-GFP spot imaging, agonist mode;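 active means activation at or above 40% of the spot to cytoplasm intensity ratio, with at least 20 cells analyzed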;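 further: 0% = DMSO without peptide and 100% = 100 nM NTR1 peptide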
# Exocytosis inh = blocks lytic granule exocytosis | TALL-104 LAMP-1 surface exposure, flow cytometry; cells stimulated with thapsigargin and PMA | inhibition, % at 10 µM | AID 651702 | 360,000 tested, 0.66% active;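 active means inhibition above about 55%, limit read from the data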
# NTR1 ag conf = confirmation of agonists of human NTR1. AID 504550. 480 tested, 38% active. shares compounds with NTR1 ag. NTR1-U2OS beta-arrestin-GFP translocation imaging. activation, % at 20 µM;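 active means mean activation at 20 µM of at least 40%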;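 further: 0% = DMSO without peptide and 100% = 100 nM NTR1 peptide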
# Beta2AR ag CP1 = agonists of human beta-2 adrenergic receptor; shares compounds with B2AR ag; Am2.2-beta2AR cells, FAP surface receptor, flow cytometry; hits give low values; percent response (surface receptor), % at 10 µM; 1,100 tested, 25% active;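 active means surface receptor percent response at or below 58%, roughly 3 SD from nonfluorescent compounds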
# FAP fluor counter = flagged in Am2.2 fluorescence counterscreen for beta-2AR agonists. shares compounds with B2AR ag. 1,100 tested, under 10 active. Am2.2 cells, FAP fluorogen flow cytometry; hits give low values. calls only at 10 µM;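 active means percent response below a set limit in fluorescence channel 1 and below 50% in channel 8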
# Numbers without * were called inactive; i = inactive; nt = no result shown. This is a sample that favours compounds with a hit; in the whole collection about 2.3% have one here.
SMILES,B2AR ag,HTR2A ag,ABHD5-PLIN5 inh,NTR1 ag,Exocytosis inh,NTR1 ag conf,others
c1ccc(CNc2nc(-c3ccccc3)nc3ccccc23)cc1,-8,-3,-3,16,2,nt,
O=C(NCc1ccccc1Cl)[C@H]1CCCN1C(=O)[C@H]1CCCN1C(=O)c1cccc2ccccc12,nt,10,5,nt,0,nt,
COc1ccc(CNCCC(c2ccc(OC(C)C)cc2)c2ccccc2OC)cc1OC (stereo not drawn),12,-9,13,20,29,nt,Beta2AR ag CP1=105;FAP fluor counter=i
COC(=O)c1ccc(C(=O)OC)c(NC(=O)CSc2cccc[n+]2[O-])c1,4,-6,-2,0,-1,nt,Beta2AR ag CP1=102;FAP fluor counter=i
COc1ccc(CN(C)C(=O)C(Cc2ccccc2)NC(=O)c2ccccc2)cc1F (stereo not drawn),9,7,-17,1,-1,nt,
Cc1cccc(-c2nc(Nc3cccc(O)c3)c3ccccc3n2)c1,6,5,-7,53*,8,27,
CC(=O)Nc1ccc(S(=O)(=O)N(Cc2cccnc2)Cc2cc3ccccc3[nH]c2=O)cc1,74*,3,7,2,2,nt,Beta2AR ag CP1=29*;FAP fluor counter=i
O=C(CC1Nc2ccccc2NC1=O)Nc1cc(Cl)cc(Cl)c1 (stereo not drawn),5,-4,3,73*,1,54*,
CC(C)(C)C1CCc2c(sc(NC(=O)CSc3ncn[nH]3)c2C#N)C1 (stereo not drawn),-10,1,-11,41*,4,31,
CC1CCCN(c2ccc([N+](=O)[O-])cc2C(=O)c2ccccc2)C1 (stereo not drawn),42*,1,4,2,25,nt,Beta2AR ag CP1=49*;FAP fluor counter=i
COc1ccccc1C(CCNCc1ccccc1)c1ccc(OC(C)C)cc1 (stereo not drawn),25,8,2,8,55,nt,Beta2AR ag CP1=111;FAP fluor counter=i
COc1ccc(C2CC(c3ccccc3)=NN2c2ccc(C(N)=O)cc2)cc1 (stereo not drawn),2,-4,0,41*,-6,20,
Cc1ccc(-c2nc3cccnc3o2)cc1NC(=O)COc1ccc(C(C)(C)C)cc1,24,13,-3,62*,-1,22,
COc1cccc(-c2nc(-c3ccc(NC(=O)Cc4ccccc4OC)cc3)no2)c1,10,0,-4,nt,4,nt,
C[C@]12CCC(O)CC1CCC1C2CC[C@]2(C)C(c3cc(C(F)(F)F)n[nH]3)CCC12 (stereo partly drawn),24,7,5,74*,-16,30,
CCC(C)(C)NC(=O)CN(C(=O)c1csnn1)c1cccc2c1CCCC2,-2,2,3,0,-2,nt,
COC(=O)C1=C(CS(=O)(=O)c2ccccc2)NC(=O)NC1c1ccccc1 (stereo not drawn),-1,-1,3,1,0,nt,
COc1ccccc1Cc1c(-c2ccc(C)cc2)nc2c(C)cc(Br)cn12,nt,-3,-8,nt,-1,nt,
O=C1C=CC2(O[C@H](c3ccccc3)[C@@H](c3ccccc3)O2)[C@H](Sc2ccccc2O)C1,42*,-1,94*,nt,102*,nt,
COc1ccc(Cl)cc1Nc1nc2ccc(C)cc2n2cnnc12,0,2,-5,46*,-10,31,
COc1ccccc1N1CCN(C(=O)CCc2ccc(S(=O)(=O)NC(C)C)cc2)CC1,2,0,-2,-1,-1,nt,
COCCNC(=O)/C(C#N)=C/c1ccc(O)cc1,9,0,-6,-1,-8,nt,
COc1ccc(CN2C[C@H]3CCCN3c3cc(Br)ccc3S2(=O)=O)cc1,44*,-2,-8,2,8,nt,Beta2AR ag CP1=65;FAP fluor counter=i
Cc1cccc(NC(=O)CN(CC2CCCO2)C(=O)c2cc(S(=O)(=O)N(C)C)ccc2F)c1C (stereo not drawn),-3,-1,-2,0,0,nt,
CC(=O)Nc1ccc(Nc2nc(C)c([N+](=O)[O-])c(Nc3ccccc3)n2)cc1,18,0,4,46*,14,28,
SMILES,B2AR ag,HTR2A ag,ABHD5-PLIN5 inh,NTR1 ag,Exocytosis inh,NTR1 ag conf,others
O=[N+]([O-])c1ccc(Nc2ccccn2)c([N+](=O)[O-])c1,20,6,7,-1,-1,nt,
COCCn1c(=S)[nH]c2ccc(N(C)C)cc2c1=O,45*,0,-5,0,0,nt,Beta2AR ag CP1=122;FAP fluor counter=i
C=CCn1c(SCC(=O)c2ccc(OC)cc2)nnc1-c1ccc2c(c1)OCO2,-4,-1,4,0,-4,nt,
CCOC(=O)c1cc(-c2ccc(/C=C3/C(=O)N(c4ccc(C(=O)O)cc4)N=C3C)o2)ccc1Cl,32,7,-13,56*,22,47*,
CN(CC1COc2ccccc2O1)C(=O)c1cccc(S(=O)(=O)N2CCCC2)c1 (stereo not drawn),4,5,8,0,-3,nt,
Cc1cc(N2CCN(C)CC2)ccc1NC(=O)c1cccc(S(=O)(=O)N2CCc3ccccc3C2)c1,42*,-9,16,42*,39,38,Beta2AR ag CP1=82;FAP fluor counter=i
COc1cc(C(=O)NC(C)CCn2cccn2)ccc1OC1CCN(C(C)=O)CC1 (stereo not drawn),-5,1,-1,-1,-1,nt,
Oc1ccc(C2=NN(c3ccccc3)C(c3ccc(F)cc3)C2)cc1 (stereo not drawn),-1,-1,-10,61*,-12,11,
COc1ccc(NS(=O)(=O)c2cc(NC(=O)c3nc4nc(C)cc(C)n4n3)ccc2C)cc1,-2,3,1,-1,-1,nt,Beta2AR ag CP1=133;FAP fluor counter=i
COc1ccccc1C(CCNCc1ccc(N(C)C)cc1)c1ccc(OC(C)C)cc1 (stereo not drawn),65*,-4,1,39,11,nt,Beta2AR ag CP1=62;FAP fluor counter=i
N#C/C(=C/c1cccc([N+](=O)[O-])c1)C(=O)Nc1ccccc1O,57*,2,2,3,-4,nt,
CCCCn1c(SCC(=O)N2CCC(C)CC2)nc2cc(S(N)(=O)=O)ccc21,-7,0,0,44*,0,50*,
C=CCn1c(CCNC(=O)c2cccs2)nnc1SCC(=O)Nc1cccc(Cl)c1C,60*,-2,-4,-2,-1,nt,Beta2AR ag CP1=60;FAP fluor counter=i
O=C1CN(c2ccccc2F)C(=O)CN1c1ccccc1F,-7,0,-1,0,-1,nt,
N=c1c(C(=O)NCCc2ccccc2)cc2c(=O)n3ccccc3nc2n1Cc1ccco1,-6,-7,21,43*,34,6,
CCOC(=O)C1=C(CS(=O)(=O)c2ccc(C)cc2)NC(=O)NC1c1cc(OC)c(OC)c(OC)c1 (stereo not drawn),-3,-2,-4,48*,-13,0,
CC(C)S(=O)(=O)c1csc(NC(=O)Nc2cc(Cl)ccc2Cl)c1Cl,-1,1,0,42*,-8,12,
Cc1ccc2nc(SCn3nnc4ccccc4c3=O)[nH]c2c1,-3,1,-4,3,2,nt,

# Assay outcomes (PubChem BioAssay)
